Results on eight compounds are retold here after PubChem BioAssay (NCI).

Test [1] can be described thus: NCI Yeast Anticancer Drug Screen. Data for the rad50 strain (AID 155).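 Also: 0% = growth of vehicle-only cultures of the same strain.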 As to conditions: S. cerevisiae rad50 strain growth inhibition, stronger effect = higher value. The method, boiled down: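 Vehicle-treated cultures provide the reference for the growth inhibition reported for compound-exposed, repair-deficient yeast.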
Test [2] can be described thus: NCI Yeast Anticancer Drug Screen. Data for the mec2-1 strain (AID 157). As to conditions: S. cerevisiae mec2-1 strain, stronger effect = higher value. Put shortly:
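Test agents were screened against the mec2-1 yeast strain, with defined DNA repair or cell cycle alteration. Growth was scored as inhibition against vehicle-only controls.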

The nature of test [3]: NCI Yeast Anticancer Drug Screen. Data for the sgs1 mgt1 strain (AID 161).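 Also: 0% = growth of cultures given vehicle only.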 As to conditions: S. cerevisiae sgs1 mgt1 strain, stronger effect = higher value. Put shortly: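 Inhibition of yeast growth, normalised to vehicle-treated controls, is reported for a strain bearing genetic alterations in DNA damage repair.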
A short description of test [4]: NCI Yeast Anticancer Drug Screen. Data for the cln2 rad14 strain (AID 165).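 Also: 0% = growth equal to vehicle treated cultures.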 Particulars: S. cerevisiae cln2 rad14 strain, stronger effect = higher value. The method, boiled down:
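Growth of compound-exposed yeast (cln2 rad14 genotype) measured and expressed as inhibition relative to vehicle.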

Test [5] in a line: NCI Yeast Anticancer Drug Screen. Data for the bub3 strain (AID 167). As to conditions: S. cerevisiae bub3 mutant strain, stronger effect = higher value. The method, boiled down: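 Mutant yeast screening strain plus compound; vehicle-treated cultures serve as the 0% inhibition reference.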
Test [6] is described as follows: NCI Yeast Anticancer Drug Screen. Data for the mlh1 rad18 strain (AID 175). As to conditions: S. cerevisiae mlh1 rad18 strain growth inhibition, stronger effect = higher value. Put shortly:
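In this whole-cell yeast screen, a strain with altered DNA damage repair is challenged with compound, and its growth is measured against matched vehicle-treated controls.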

The mark [7] stands for this setting: at 5.0 µM (retest, dose inferred, filed as 0.5).
Where [8] appears, read: at 50.0 µM (retest, dose inferred, filed as 5.0).

Values joined by “and” are separate entries in the source; they are usually repeats but may differ in a detail not shown here. Equal values may be shown once. The panel holds about 79,000 compounds, 15% with a hit somewhere; the sample as a whole holds those more often. A structure can be active in one record and inactive in another. Active and inactive are the calls of the source. Rule as the data show it: active = growth inhibition above about 70%; inactive = the rest.

Regarding `O=[N+]([O-])c1cc([N+](=O)[O-])c2ccccc2c1NS(=O)(=O)/C=C/c1ccccc1`, the growth inhibition is 5% (inactive) in test [1] (setting [7]); 54% (inactive) in test [1] (setting [8]); 53% (inactive) in test [1] (at 50.0 µM); 8% (inactive) in test [2] (setting [7]); 64% (inactive) in test [2] (setting [8]); 70.7% (active) in test [2] (at 50.0 µM). In addition, the growth inhibition was 16% (inactive) in test [3] (setting [7]); 47% (inactive) in test [3] (setting [8]); 49% (inactive) in test [3] (at 50.0 µM); 10% (inactive) in test [4] (setting [7]); 77% (active) in test [4] (setting [8]); 50.4% (inactive) in test [4] (at 50.0 µM). In addition, the growth inhibition in test [5] (setting [7]) is 2% (inactive); in test [5] (setting [8]) it was 42% (inactive); in test [5] (at 50.0 µM), 16.3% (inactive); in test [6] (setting [7]), 7% (inactive); in test [6] (setting [8]), 71% (active); in test [6] (at 50.0 µM), 44.5% (inactive).
`Cc1cc(/C=C/C2CCC3CC(C)CCC3N2CCO)c(C)n1-c1ccccc1` (centres undefined): the growth inhibition is 16% (inactive) in test [1] (setting [7]); 95% (active) in test [1] (setting [8]); 99.1% (active) in test [1] (at 50.0 µM); 19% (inactive) in test [2] (setting [7]); 99% (active) in test [2] (setting [8]); 98.8% (active) in test [2] (at 50.0 µM). The growth inhibition in test [3] (setting [7]) is 26% (inactive); in test [3] (setting [8]), 100% (active); in test [3] (at 50.0 µM) it was 99.2% (active); in test [4] (setting [7]), 12% (inactive); in test [4] (setting [8]), 90% (active); in test [4] (at 50.0 µM), 98.8% (active). Besides, the growth inhibition in test [5] (setting [7]) was 21% (inactive); in test [5] (setting [8]), 98% (active); in test [5] (at 50.0 µM), 98% (active); in test [6] (setting [7]), 17% (inactive); in test [6] (setting [8]), 97% (active); in test [6] (at 50.0 µM), 97.9% (active).
Take `O=[N+]([O-])c1cc2c(cc1S(=O)(=O)O)C1C(C3C2C2(Cl)C(Cl)=C(Cl)C3(Cl)C2(Cl)Cl)C2(Cl)C(Cl)=C(Cl)C1(Cl)C2(Cl)Cl` (centres undefined): the growth inhibition in test [1] (setting [7]) is -3% (inactive); in test [1] (setting [8]) it was 10% (inactive); in test [1] (at 50.0 µM) it was 66.2% (inactive); in test [2] (setting [7]) it was -10% (inactive); in test [2] (setting [8]) it was 26% (inactive); in test [2] (at 50.0 µM), 69.9% (inactive). Further, the growth inhibition in test [3] (setting [7]) was 22% (inactive); in test [3] (setting [8]), 41% (inactive); in test [3] (at 50.0 µM), 72.5% (active); in test [4] (setting [7]), 34% (inactive); in test [4] (setting [8]), 41% (inactive); in test [4] (at 50.0 µM), 54.2% (inactive). The growth inhibition was -1% (inactive) in test [5] (setting [7]); 44% (inactive) in test [5] (setting [8]); 71.2% (active) in test [5] (at 50.0 µM); 8% (inactive) in test [6] (setting [7]); 57% (inactive) in test [6] (setting [8]); 67.3% (inactive) in test [6] (at 50.0 µM).
Turning to `CC(C)=CCC(O)C1=CC(=O)c2c(O)ccc(O)c2C1=O` (centres undefined), the growth inhibition in test [1] (setting [7]) was 44% (inactive); in test [1] (setting [8]), 59% (inactive); in test [1] (at 50.0 µM), 9.15% (inactive) and 87.9% (active) and 4.05% (inactive); in test [2] (setting [7]), 46% (inactive); in test [2] (setting [8]), 66% (inactive); in test [2] (at 50.0 µM), 15.9% (inactive) and 90.7% (active) and 54.8% (inactive). The growth inhibition is 43% (inactive) in test [3] (setting [7]); 92% (active) in test [3] (setting [8]); 12.4% (inactive) and 91.5% (active) and 30.6% (inactive) in test [3] (at 50.0 µM); 59% (inactive) in test [4] (setting [7]); 94% (active) in test [4] (setting [8]); 16.1% (inactive) and 89.1% (active) and 33.1% (inactive) in test [4] (at 50.0 µM). The growth inhibition was 62% (inactive) in test [5] (setting [7]); 87% (active) in test [5] (setting [8]); 22.6% (inactive) and 88% (active) and 36.5% (inactive) in test [5] (at 50.0 µM); 43% (inactive) in test [6] (setting [7]); 60% (inactive) in test [6] (setting [8]); 26.6% (inactive) and 85.2% (active) and 9.65% (inactive) in test [6] (at 50.0 µM).
As to `O=C1C(=Cc2c[nH]c3ccccc23)C(=O)c2ccccc21`, the growth inhibition was 11% (inactive) in test [1] (setting [7]); 93% (active) in test [1] (setting [8]); -9.1% (inactive) and 69.2% (inactive) in test [1] (at 50.0 µM); -24% (inactive) in test [2] (setting [7]); 96% (active) in test [2] (setting [8]); -6.4% (inactive) and 69.5% (inactive) in test [2] (at 50.0 µM). Further, the growth inhibition in test [3] (setting [7]) was -1% (inactive); in test [3] (setting [8]) it was 91% (active); in test [3] (at 50.0 µM) it was 0.1% (inactive) and 71.1% (active); in test [4] (setting [7]), 6% (inactive); in test [4] (setting [8]), 83% (active); in test [4] (at 50.0 µM) it was 2.15% (inactive) and 32.4% (inactive). Besides, the growth inhibition in test [5] (setting [7]) was 3% (inactive); in test [5] (setting [8]), 95% (active); in test [5] (at 50.0 µM), -15.7% (inactive) and 62.8% (inactive); in test [6] (setting [7]), -1% (inactive); in test [6] (setting [8]) it was 96% (active); in test [6] (at 50.0 µM) it was -1.65% (inactive) and 78.5% (active).
For `CCCCCCC(C)CC(CCCCCC)NCCOC(=O)c1ccc([N+](=O)[O-])cc1` (centres undefined), the growth inhibition in test [1] (setting [7]) was 34% (inactive) and 18% (inactive); in test [1] (setting [8]), 98% (active) and 97% (active); in test [1] (at 50.0 µM) it was 98.8% (active) and 99.2% (active); in test [2] (setting [7]), 40% (inactive) and 22% (inactive); in test [2] (setting [8]) it was 99% (active); in test [2] (at 50.0 µM) it was 99.3% (active) and 99.5% (active). Further, the growth inhibition was 80% (active) and 42% (inactive) in test [3] (setting [7]); 99% (active) in test [3] (setting [8]); 99.2% (active) and 99.5% (active) in test [3] (at 50.0 µM); 14% (inactive) and 2% (inactive) in test [4] (setting [7]); 98% (active) in test [4] (setting [8]); 98.5% (active) and 99.1% (active) in test [4] (at 50.0 µM). The growth inhibition is 19% (inactive) and 6% (inactive) in test [5] (setting [7]); 99% (active) and 98% (active) in test [5] (setting [8]); 98.7% (active) and 99.3% (active) in test [5] (at 50.0 µM); 72% (active) and 68% (inactive) in test [6] (setting [7]); 99% (active) and 98% (active) in test [6] (setting [8]); 99% (active) and 99.5% (active) in test [6] (at 50.0 µM).
As for `COc1c(CBr)c(CBr)c(OC)c2c1C(=O)c1ccccc1C2=O`, the growth inhibition was 33% (inactive) in test [1] (setting [7]); 99% (active) in test [1] (setting [8]); 87.2% (active) in test [1] (at 50.0 µM); 14% (inactive) in test [2] (setting [7]); 99% (active) in test [2] (setting [8]); 63.8% (inactive) in test [2] (at 50.0 µM). In addition, the growth inhibition is 23% (inactive) in test [3] (setting [7]); 99% (active) in test [3] (setting [8]); 86.7% (active) in test [3] (at 50.0 µM); 2% (inactive) in test [4] (setting [7]); 99% (active) in test [4] (setting [8]); 41% (inactive) in test [4] (at 50.0 µM). Also, the growth inhibition in test [5] (setting [7]) is 9% (inactive); in test [5] (setting [8]), 99% (active); in test [5] (at 50.0 µM), 64.2% (inactive); in test [6] (setting [7]), 19% (inactive); in test [6] (setting [8]), 99% (active); in test [6] (at 50.0 µM), 92.8% (active).
As to `O=C1C(CN(Cc2ccccc2)Cc2ccccc2)CCCC1CN(Cc1ccccc1)Cc1ccccc1` (centres undefined), the growth inhibition was 4% (inactive) in test [1] (setting [7]); 17% (inactive) in test [1] (setting [8]); 90.6% (active) and -1.45% (inactive) in test [1] (at 50.0 µM); -3% (inactive) in test [2] (setting [7]); 22% (inactive) in test [2] (setting [8]); 73% (active) and 25.6% (inactive) in test [2] (at 50.0 µM). Besides, the growth inhibition was 4% (inactive) in test [3] (setting [7]); 46% (inactive) in test [3] (setting [8]); 72.7% (active) and 21.9% (inactive) in test [3] (at 50.0 µM); -20% (inactive) in test [4] (setting [7]); 7% (inactive) in test [4] (setting [8]); 23.6% (inactive) and 67.8% (inactive) in test [4] (at 50.0 µM). In addition, the growth inhibition in test [5] (setting [7]) was -16% (inactive); in test [5] (setting [8]), 47% (inactive); in test [5] (at 50.0 µM) it was 83.2% (active) and 21.4% (inactive); in test [6] (setting [7]), -3% (inactive); in test [6] (setting [8]) it was 58% (inactive); in test [6] (at 50.0 µM), 80.8% (active) and 14.2% (inactive).
